± gives the standard deviation.
tested on: MILI (PIWIL2) piRISC loaded with piRNA #1 (26 nt); assay: pre-steady-state target cleavage rate (min^-1); guide: piRNA #1 5'p-UGAGGUAGUAGGUUGUAUAGUAUCCA; MIWI and MILI are mouse PIWI proteins and EfPiwi is from a freshwater sponge; tags in brackets are library labels; higher = faster piRNA-guided slicing of the target; conditions: auxiliary factor: 500 nM mouse GTSF1
Outline: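 The pre-steady-state cleavage rate came from a burst-and-steady-state fit to pooled data from three Cleave-'n-Seq trials, in which uncleaved targets were sequenced and normalised to depth and to weakly complementary targets. Each reaction held 0.1 nM transcribed, DNA-blocked target RNA library and 1 nM active affinity-purified piRISC carrying one synthetic guide, with or without 500 nM GTSF1 partner protein, in HEPES–potassium acetate buffer at 33 °C for 0–8 or 0–960 min. k3 was capped at 0.0001 min^-1.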

Sequence	pre-steady-state target cleavage rate
GGAGACCUAUGAAUACAUGCUACUACCUCA	0.00268 ± 0.0026
GGAGACCUAUGAUUACAAGCUUCUACCUCA	0.00347 ± 0.0023
GGAGACCUAUGUAACAACCUACUACCUCA	0.0402 ± 0.0057
GGAGACCUAUGUAUCCAACCUACUACCUCA	0.0333 ± 0.005
GGAGACCUAUCUAUUCAACCUAGUACCUCA	0.00955 ± 0.0033
GGAGACCUUACUAUAGUUCCUACUACCUCA	0.113 ± 0.0093
GGAGACCUAUGAUAUCUAACCUACUACCUCA	0.00471 ± 0.0023
GGAGACCUAUGAUUACAACCUACAUACCUCA	0.00484 ± 0.0019
GGAGACCUAUGAUAUGUUCCUCCUACCUCA	< 0.0001
GGAGACCAUACUUUACAACCUUCUACCUCA	0.0105 ± 0.0033
GGAGUGGAUACUAUACAACCUACUACGACA	0.0497 ± 0.008
GGAGACCUAUGAUAACAACCUACUACACUCA	0.00558 ± 0.0031
GGAGUGGAUGACUAUACAACCUACUACCUCA	0.0838 ± 0.019
GGAGACCUAACUAUUCAACCUAGUACCUCA	0.0158 ± 0.0076
GGAGACCAUACUAUACAACGAUCUACCUCA	< 0.0001
GGAGACCUAUGUAUACAACCUUCUACCACA	0.00445 ± 0.0026
GGAGACCUAUGUAUACAUGGAUGAUGGAGA [g14:g19:cont:t1A]	< 0.0001
GGAGACCUAUGAUAACAACCUACUUACCUCA	0.00599 ± 0.0021
GGAGUGGAUAGUAAACAACCUACUACCUCA	0.0879 ± 0.0084
GGAGACGAUACUUUUCAACCUACUACCUCA	0.171 ± 0.011

Sequence	pre-steady-state target cleavage rate
GGAGACCUAUGAUAUGUUCCUAUCUACCUCA	< 0.0001
GGAGACGAUACUAUACAUGGUACUACCUCA	0.00601 ± 0.0019
GGAGACCUAUGAUUACAACGUACUUCCUCA	0.00374 ± 0.0031
GGAGACCUAACUAUACAACCUACUCACCUCA	0.147 ± 0.032
GGAGACCUAUCUAUACAACCUACUACUCA	0.0936 ± 0.013
GGAGACCUAUGUAUAGAACCUACUACCUCA	0.0559 ± 0.0092
GGAGACCUAUGAAUACAACCUACUACCUCCA	0.0129 ± 0.0043
GGAGACCUAUGAUUACAACCUACUACCUCC [g2:g17:cont:t1C]	0.00979 ± 0.0034
GGAGACCUUACUAUACAUGGUACUACCUCA	0.00395 ± 0.0029
GGAGACCAUACUAAACAACCUACUACCACA	0.233 ± 0.026
GGAGACCUUACUAUACAUCCUACUACGUCA	0.141 ± 0.022
GGAGACCUAAGUAUACAACCUACUAGCUCA	0.0149 ± 0.0043
GGAGACCAUACUAAACAACCAACUACCUCA	0.00724 ± 0.003
GGAGACCUAUGAUUACAUCCUACUACCUCA	0.0102 ± 0.0027
GGAGACCAUACAAUACAAGCUACUACCUCA	0.205 ± 0.016
GGAGACCUUACUAUACAACCUACUUCCUGA	0.0269 ± 0.0086
GGAGACCUUACUAUACAAGCUACUUCCUCA	0.149 ± 0.021
GGAGACCUAUGAUAUGUUCCUACUAGCUCA	< 0.0001
GGAGAGGAUACAAUACAUCCUACUACCUCA	0.239 ± 0.021
GGAGACCUAACAAUACAACCUACUACGUCA	0.023 ± 0.0089
